Experimental data from PubChem BioAssay (NCATS).
Results filed as inconclusive are left out. The source made the active and inactive calls. The call rests on the fitted dose curve; in most records, active means well fitted cell-killing curve with a large enough effect; inconclusive means small, poorly fitted or top-dose-only effect, or effect the other way; inactive means flat fitted curve, though single readings scatter.

How the values were obtained:
Assay in all cases: Primary qHTS to identify gynecologic anti-cancer compounds using libraries of approved drugs and bioactive compounds (AID 1345084); further: nearly all actives have a fitted effect of over 55% in size
Conditions in all cases: Gynecologic cancer cell panel viability, ATPlite luminescence, 48 h; series mostly up to 57.5 µM
[1] = system: OV90
Method in brief: (§1)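 Luminescence from the ATPlite ATP-monitoring reagent indicates viable cell number; lower signal means cytotoxicity. Cells received compound 16 h after seeding and were exposed for 48 h across five concentrations.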

[2] = system: PA-1
Method in brief: as §1

[3] = system: SKOV3
Method in brief: as §1

[4] = system: Tov-21-G
Method in brief: as §1

[5] = system: Tov112D
Method in brief: as §1
On the % scale 0 is the no-effect control and ±100 the full control effect.

CCOc1c2c(c(OCC)c3ccccc13)C(=O)N(c1ccc(CC(=O)NS(=O)(=O)c3ccccc3)cc1)C2
inactive: Potency [1] | Potency [2] | Potency [3] | Potency [4] | Potency [5]

C=C[C@H]1[C@H](O[C@@H]2O[C@H](CO[C@@H]3OC[C@](O)(CO)[C@H]3O)[C@@H](O)[C@H](O)[C@H]2O)OC=C2C(=O)OCC[C@H]21
inactive: Potency [1] | Potency [2] | Potency [3] | Potency [4] | Potency [5]

c1nc(NC2CCCCCC2)c2cc(CNC[C@H]3CCCO3)sc2n1
inactive: Potency [1] | Potency [2] | Potency [3] | Potency [4] | Potency [5]

C=C(C(=O)OC)C1CCC2(C)C(O[C@@H]3O[C@H](CO)[C@@H](O)[C@H](O)[C@H]3O)CC(=O)C(C)C2C1O (stereo not given in full)
inactive: Potency [1] | Potency [2] | Potency [3] | Potency [4] | Potency [5]

CCNC(=O)[C@@H]1CCCN1C(=O)[C@H](CCCN=C(N)N)NC(=O)[C@H](CC(C)C)NC(=O)[C@@H](C)NC(=O)[C@H](Cc1ccc(O)cc1)NC(=O)[C@H](CO)NC(=O)[C@H](Cc1c[nH]c2ccccc12)NC(=O)[C@H](Cc1cnc[nH]1)NC(=O)[C@@H]1CCC(=O)N1
inactive: Potency [1] | Potency [2] | Potency [3] | Potency [4] | Potency [5]

C/C(=C\CCC(C(=O)O)C1CCC2(C)C3=C(CCC12C)C1(C)CCC(=O)C(C)(C)C1CC3)C(=O)O (stereo not given)
inactive: Potency [1] | Potency [2] | Potency [3] | Potency [4] | Potency [5]

COc1cc(/C=C/C(=O)O[C@H]2[C@H](OC(=O)/C=C/c3cc(OC)c(O)c(OC)c3)O[C@H](CO[C@@H]3O[C@H](CO)[C@@H](O)[C@H](O)[C@H]3O)[C@@H](O)[C@@H]2O)ccc1O
inactive: Potency [1] | Potency [2] | Potency [3] | Potency [4] | Potency [5]

CC1CCC2C(C)(C)C(O)CCC2(C)C12Cc1c(O)cc3c(c1O2)CN(C(CCC(N)=O)C(=O)O)C3=O (stereo not given)
inactive: Potency [1] | Potency [2] | Potency [3] | Potency [4] | Potency [5]

C/C1=C\C[C@H](O[C@@H]2O[C@H](CO)[C@@H](O)[C@H](O)[C@H]2O)/C(C)=C/[C@H]2OC(=O)[C@H](C)[C@@H]2CC1
inactive: Potency [1] | Potency [2] | Potency [3] | Potency [4] | Potency [5]

CC1=CC(=O)CC(C)(C)C1(O)CCC(C)O (stereo not given)
inactive: Potency [1] | Potency [2] | Potency [3] | Potency [4] | Potency [5]

Cc1ccc2c(c1)C=Cc1cc(C)ccc1C2c1cn(Cc2ccc(C(=O)Nc3nn[nH]n3)o2)c(=O)[nH]c1=S
inactive: Potency [1] | Potency [2] | Potency [3] | Potency [4] | Potency [5]

CC[C@H]1OC(=O)[C@H](C)[C@@H](O[C@H]2C[C@@](C)(OC)[C@@H](O)[C@H](C)O2)[C@H](C)[C@@H](O[C@@H]2O[C@H](C)C[C@H](N(C)C)[C@H]2O)[C@@](C)(O)C[C@@H](C)[C@@H]2N[C@@H](COCCOC)OC([C@H]2C)[C@]1(C)O
inactive: Potency [1] | Potency [2] | Potency [3] | Potency [4] | Potency [5]

CC(=O)O[C@H]1[C@H](Oc2ccccc2COC(=O)C2(O)C=CCCC2=O)O[C@H](CO)[C@@H](O)[C@@H]1O (stereo not given in full)
inactive: Potency [1] | Potency [2] | Potency [3] | Potency [4] | Potency [5]

Cn1ccnc1CCOC(c1cc2nccc(C(=O)O)c2[nH]1)c1ccccc1Cl (stereo not given)
inactive: Potency [1] | Potency [2] | Potency [3] | Potency [4] | Potency [5]

COc1cc2c(cc1OC)CN(C(=O)[C@@H](NCc1ccncc1)C(C)(C)C)CC2
inactive: Potency [1] | Potency [2] | Potency [3] | Potency [4] | Potency [5]

c1ccc(C(OC2CCN(CCCc3nn[nH]n3)CC2)c2ccccc2)cc1
inactive: Potency [1] | Potency [2] | Potency [3] | Potency [4] | Potency [5]

O=C(O[C@H]1[C@@H]2C=CO[C@@H](O[C@@H]3O[C@H](CO)[C@@H](O)[C@H](O)[C@H]3O)[C@@H]2[C@@]2(CO)O[C@@H]12)c1ccc(O)cc1
inactive: Potency [1] | Potency [2] | Potency [3] | Potency [4] | Potency [5]

C[C@@H]1O[C@@H](O[C@H]2[C@H](O[C@H]3[C@H](O[C@H]4CC[C@@]5(C)C(CC[C@]6(C)C5CC=C5[C@@H]7CC(C)(C(=O)O)C[C@@H](O)[C@]7(C)CC[C@]56C)[C@@]4(C)CO)O[C@H](C(=O)O)[C@@H](O)[C@@H]3O)O[C@H](CO)[C@H](O)[C@@H]2O)[C@H](O)[C@H](O)[C@H]1O (stereo not given in full)
inactive: activity change, negative = cytotoxicity [1] 0.848% [at 11.6 µM] | activity change, negative = cytotoxicity [2] 3.43% [at 11.6 µM] | activity change, negative = cytotoxicity [3] 5.26% [at 11.6 µM] | activity change, negative = cytotoxicity [4] 6.81% [at 11.6 µM] | activity change, negative = cytotoxicity [5] 9.62% [at 11.6 µM]
